# Screening results from PubChem.
# An excerpt weighted towards active compounds, which were near 6.9% of everything screened.
# Vif-APOBEC3F blk = inhibitors of Vif-A3F interaction. 0.2% of 390,000 active. AID 602313. HeLa A3F-eYFP + Vif (tagged APOBEC3F with the HIV-1 protein that degrades it), YFP fluorescence increase. Potency, µM (series often up to 46.1 µM), for the others: top-dose activity, negative = active; also: potency is read from the fitted curve at half-maximal effect; % of control where 0% means no effect; nearly all actives have a fitted effect of over 65% in size
#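 HeLa cells stably expressing A3F-eYFP plus Vif, plated and incubated overnight at 37 deg C, then exposed to compounds overnight at 37 deg C. Blocked degradation read as raised yellow fluorescence (Ex 488/Em 500-530).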
# Vif-A3G inh = Vif-A3G binding inhibition; Q9HC16; HeLa A3G-eYFP + Vif (tagged APOBEC3G with the HIV-1 protein that degrades it), YFP fluorescence, overnight; Potency, µM (top dose mostly 46.1 µM), without a hit: at the top dose activity, negative = active, most hits filed as inhibitors; 0.076% of 410,000 active; also: potency is read from the fitted curve at half-maximal effect; % is scaled to controls: 0 for no effect and ±100 for the full control effect; nearly all actives have a fitted effect of over 60% in size
# Target sequence (Q9HC16 whole entry, looked up): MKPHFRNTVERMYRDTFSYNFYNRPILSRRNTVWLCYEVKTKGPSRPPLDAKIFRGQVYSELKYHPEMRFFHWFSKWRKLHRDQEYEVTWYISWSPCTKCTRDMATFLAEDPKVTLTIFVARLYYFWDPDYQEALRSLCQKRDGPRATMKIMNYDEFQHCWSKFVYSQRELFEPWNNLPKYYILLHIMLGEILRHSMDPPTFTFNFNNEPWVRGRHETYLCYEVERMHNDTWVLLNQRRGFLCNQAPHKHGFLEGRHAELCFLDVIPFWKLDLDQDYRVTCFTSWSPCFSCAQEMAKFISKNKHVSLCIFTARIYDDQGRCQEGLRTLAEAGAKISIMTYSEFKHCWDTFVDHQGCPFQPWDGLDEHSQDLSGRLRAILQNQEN
#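 Read-out is eYFP fluorescence (Ex 488/Em 500-530) from Vif-expressing HeLa A3G-eYFP cells; more signal means A3G escaped Vif-mediated degradation. Cells plated overnight, compound pinned in, incubated overnight at 37 deg C.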
# Giardia kill = Giardia lamblia killing; Giardia lamblia trophozoite viability; activity change, % at 7.66 µM, hits read low; 0.15% of 340,000 active; AID 540267; in the data active = activity change below about -80%; inconclusive = between about -30% and that limit;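 also: parasites exposed to compound for two days anaerobically before the ATP read; % is scaled to controls: 0 for no effect and ±100 for the full control effect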
#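 Each well holds 100 Giardia trophozoites and compound. After two days (48 hrs) at 37 deg C in anaerobic conditions, ATP is quantified by luminescence.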
# MCF10A rereplic = inducers of DNA re-replication in MCF 10A breast cells; MCF 10A DNA re-replication, Hoechst nuclear intensity, 48 h; Potency, µM (top dose mostly 46.1 µM), without a hit: at the highest dose activity, positive = re-replication, hits mostly activators; 2.9% of 350,000 active; AID 624296; also: potency is read from the fitted curve at half-maximal effect; % of control where 0% means no effect; nearly all actives have a fitted effect of over 50% in size
# SW480 rereplic = inducers of DNA re-replication in SW480 colon cancer cells; SW480 DNA re-replication, Hoechst DNA content imaging, 48 h; 1.8% of 340,000 active; Potency, µM (top dose mostly 46.1 µM), without a hit: top-dose re-replication activation, most hits filed as activators; also: potency is read from the fitted curve at half-maximal effect; % of control where 0% means no effect; nearly all actives have a fitted effect of over 55% in size
#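 250 cells/well; 23 nL cpd via pin tool; 48 hr, 37 C, 5% CO2; Hoechst 40 min; imager read of total nuclear intensity, ex 405/em 500-530 nm.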
# IL-1B inflam inh = blocks inflammasome-driven IL-1 beta release. THP-1 LPS/ATP IL-1B secretion, AlphaLISA, 16 h; stronger effect = lower value. activity change, % at 57.5 µM. 4.7% of 360,000 active. AID 743279; in the data active = activity change below about -50%; inconclusive = mostly about -30% to -49%; also: % is scaled to controls: 0 for no effect and ±100 for the full control effect
#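 THP-1 cells pretreated 1 hr with compounds (up to 57.5 uM final), then stimulated with LPS (250 ng/mL final) plus ATP (1.25 mM final); secreted IL-1B measured by AlphaLISA after 16 hr, decreased signal indicating inhibition.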
# An asterisk follows results filed as active; ? = inconclusive; · = no result shown; ! = not active in a repeat. Unless noted, calls follow the shape of the dose curve; as a rule, active = well fitted curve in the direction sought with a large enough effect; inconclusive = small, poorly fitted or top-dose-only effect, or another doubt; inactive = no such curve, though single readings can be large; an effect the other way counts as inactive or inconclusive.
SMILES,Vif-APOBEC3F blk,Vif-A3G inh,Giardia kill,MCF10A rereplic,SW480 rereplic,IL-1B inflam inh
N#C/C(=C\c1ccc([N+](=O)[O-])cc1)c1ccccn1,-31.3%,-5.0%,2.1,11.1%,9.3%,-73.1*
O=C(Nc1ccc(S(=O)(=O)N2CCOCC2)cc1)c1cc([N+](=O)[O-])ccc1Cl,-0.3%,-13.6%,4.7,4.5%,16.4%,20.7
CCOC(=O)CSc1nc(=O)n2cccc(C)c2n1,-0.6%,0.7%,18.8,-4.5%,-4.4%,-96.6*
CN(C)CCCN1c2ccccc2Sc2ccc(C(F)(F)F)cc21,-1.2%,-2.0%,-15.7,23.1µM*!,3.26µM*!,-62.2*
Cc1ccccc1OCC(=O)NCC(C)(C)N1CCOCC1,-5.8%,-0.9%,17.3,3.4%,-45.2%,37.4
Cc1ccc2nc(NCCO)nc(-c3ccccc3)c2c1,-12.1%,-4.5%,1.3,?,?,-22.9
COc1ccc(-c2noc(C3CC(=O)N(c4ccc5c(c4)OCCO5)C3)n2)c(OC)c1 (configuration not stated),3.9%,-2.5%,·,·,·,·
COCCN1Cc2cccc(C(=O)Nc3ccc(C)cc3)c2C1=O,2.6%,-1.6%,-6.0,1.6%,3.8%,-68.3*
O=C(OCC(=O)N1CCOCC1)c1ccc2[nH]c3c(c2c1)CCCC3,3.3%,3.3%,16.7,-2.8%,?,-3.4
COc1ccc(-c2oc3ncn4nc(COc5ccccc5C)nc4c3c2-c2ccc(OC)cc2)cc1,4.2%,-2.8%,·,·,·,·
O=C(Nc1nccs1)c1ncc(Cl)c(Cl)c1Cl,-27.9%,-7.2%,2.8,17.7%,?,-55.7*
COc1ccc2[nH]c3c(c2c1)CCN1C(=O)C(CC(=O)NCc2cccc(C(F)(F)F)c2)C[C@H](C(=O)N(C(C)C)C(C)C)[C@@]31C (some centres not stated),-7.4%,-3.9%,-7.9,-43.3%,8.9%,-53.5*
CC(=O)c1ccc(C(=O)N2CCc3c([nH]c4ccccc34)C2c2cccc(C)n2)s1 (configuration not stated),-23.8%,-11.7%,-1.8,-23.4%,12.1%,-67.2*
CCOc1ccc(-c2cc3nc(C4CCN(C(=O)OC(C)(C)C)CC4)c(C(=O)Nc4ccc(C)c(F)c4)cn3n2)cc1,-21.7%,-13.7%,·,·,·,·
COc1ccc(NC(=O)c2oc3ccccc3c2NC(=O)COc2ccc(C(C)C)cc2)c(OC)c1,-0.2%,2.2%,·,·,·,·
CCCn1c(N)c(C(=O)CSc2ncn[nH]2)c(=O)n(C)c1=O,-5.6%,-3.7%,-18.2,-1.6%,-4.3%,13.3
Cc1ccc(-c2cc(C(=O)NCCCN3CCOCC3)c3ccc(Cl)c(C)c3n2)cc1,-3.6%,-0.1%,-14.2,?,20.6µM*,-63.7*
O=C(/C=C/c1ccc(N2CCCCC2)c([N+](=O)[O-])c1)c1ccc(S(=O)(=O)N2CCCC2)cc1,-0.5%,-0.8%,8.4,7.1%,0.1%,6.0
Cc1nc(NC2=NCN(CCCN3CCOCC3)CN2)nc2c(C)cccc12,-13.9%,2.8%,-12.5,?,?,-60.7*
CCCc1ccc(S(=O)(=O)N2CCC(c3nnc(-c4cccc(C)c4)o3)CC2)cc1,-33.1%,-2.8%,·,·,·,·
Cc1nn(Cc2ccccc2)c(Cl)c1/C=C1\NC(=S)NC1=O,3.1%,1.6%,-1.4,17.9%,0.1%,-63.6*
Cc1ccc(C(=O)Oc2oc(-c3ccco3)nc2C=Nc2ccc(Cl)cc2)cc1,1.1%,1.0%,-1.5,?,9.3%,-51.1*
CCOC(=O)c1c(C)[nH]c(C)c1S(=O)(=O)N(C)CC(=O)Nc1ccc(OC)cc1,0.2%,2.9%,·,·,·,·
Cn1cnc(S(=O)(=O)N2CCC(C(=O)N3CCN(c4ccccc4F)CC3)CC2)c1,0.0%,0.0%,·,·,·,·
NC(=O)CSc1nnc(-c2ccc3c(c2)OCO3)o1,19.0%,-1.8%,3.2,-12.4%,-19.3%,10.9
SMILES,Vif-APOBEC3F blk,Vif-A3G inh,Giardia kill,MCF10A rereplic,SW480 rereplic,IL-1B inflam inh
COc1ccc(-c2cc(-c3nnc(COC(=O)c4ccc(O)cc4)o3)c3ccccc3n2)cc1OC,7.9%,-5.6%,18.2,?,?,?
NC(=S)N/N=C/c1ccc(C23CC4CC(CC(C4)C2)C3)cc1,?,-1.3%,-4.5,?,7.31µM*,16.2
OC(CN1CCCC1)c1ccccc1 (configuration not stated),·,0.3%,·,·,·,·
O=C1c2c(-c3ccc(Br)cc3)noc2CCN1Cc1cn(Cc2cccnc2)nn1,·,·,·,·,·,52.0
CC(=O)Nc1ccc(OC(C)=O)cc1,·,·,·,7.1%,-5.1%,·
Cc1cc(Br)ccc1NC(=O)COC(=O)c1ccccc1OCC(=O)N(C)C,·,2.8%,·,·,·,·
NS(=O)(=O)c1ccc(NC(=O)COC(=O)c2cnc(Cl)c(Cl)c2)cc1,-3.3%,0.0%,-6.9,-5.3%,-2.4%,-75.0*
COc1cc(SC)ccc1C(=O)N1CCN(c2ccc(O)cc2)CC1,-3.5%,6.0%,0.6,1.1%,?,23.7
CCOC(=O)c1cc2c(=O)n3cccc(C)c3nc2n(CCOC)c1=NC(C)=O,?,2.7%,9.4,3.66µM*,5.8µM*,·
CCc1ccc(NC(=O)C2CCCN2S(=O)(=O)c2ccc3c(c2)CCCC(=O)N3)cc1 (configuration not stated),-1.3%,9.7%,·,·,·,·
COc1ccc(/C=N\NC(=O)c2cc3c(ccc4ccccc43)o2)cc1O,-12.9%,?,4.5,11.6µM*,?,-5.0
COc1ccc(OC)c(NC(=O)CSc2nc3ccccc3cc2Cc2ccccc2)c1,0.1%,0.1%,5.7,14.6µM*,29.6%,0.1
O=C(Cc1ccc(-n2c(=O)[nH]c3ccsc3c2=O)cc1)N1CCN(c2ccc(Cl)cc2)CC1,3.0%,0.6%,2.3,12.5%,-8.8%,-75.2*
O=c1ccsn1Cc1ccccc1,-2.1%,?,5.4,?,18.4µM*,-100.7*
CCC(c1nnnn1C(C)(C)C)N1CCN(c2cc(Cl)ccc2C)CC1 (configuration not stated),-11.0%,-7.4%,-21.3,13µM*,?,-6.1
COc1ccc(C(=O)C(CN2CCCC2)c2ccccc2)cc1 (configuration not stated),-2.7%,?,-13.0,?,?,-108.7*
c1cc2c(cc1Cc1cncc(Cc3ccc4c(c3)OCO4)c1)OCO2,·,-2.0%,·,·,·,·
